Drawing on PubChem BioAssay AID1700 (The Scripps Research Institute Molecular Screening Center, 2009), this text covers inhibition for 59 compounds.

Each structure is given as a SMILES string. Out of some 290,000 compounds screened, about 670 (0.23%) were called active. The full list was thinned out, with actives kept by preference. Unmarked numbers belong to inactive results.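 Rule for the calls: active = inhibition above a per-plate limit of that plate's mean compound inhibition plus 3 SD (cut at about 60% in these data); inactive = the rest.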

The assay in a line: KLF5 expression inhibitors, primary screen, DLD-1 cells, luminescence (AID 1700).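 Note: 0% = DMSO wells and 100% = LY294002 at 200 µM; higher means less KLF5 promoter-driven luciferase light.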 The conditions noted are these: DLD-1 KLF5 promoter-luciferase reporter, at 5 µM, active compounds read high. Background: Reporter assays use an easily measured gene product as a stand-in for the process of interest.
By inhibition is commonly meant the change of the read-out against control, counted positive when it falls. With `COc1cc(/C=C(\C#N)c2nc3ccccc3[nH]2)ccc1O`, the inhibition was -74.6%.
Turning to `CCOC(=O)c1sc(/N=C/Nc2nc(C)c(C(=O)OCC)s2)nc1C`, the inhibition is 6.72%.
As for `Oc1c(Cl)cc(Cl)c(Cl)c1Cc1c(O)c(Cl)cc(Cl)c1Cl`, the inhibition was 81% (active).
The same measure for `COc1ccc(/C=C(\C#N)c2c[nH]c3ccccc23)cc1`: 62.4% (active); for `CCCCCNC(=O)C1c2ccccc2Oc2ccccc21`: -20.8%.
Under `Cc1cc(=O)n2nc(N3CCC(C(=O)Nc4c(F)c(F)c(F)c(F)c4F)CC3)sc2n1` stands 13.4%.
In the case of `CC(=O)NCC(=O)NC1CCCc2c1cnn2-c1ccccc1F` (centres undefined), the inhibition is -24.6%.
The same measure for `CCOC(=O)N1CCN(S(=O)(=O)c2ccc(-n3cnnn3)cc2)CC1`: -18.3%; for `CCOC(=O)c1sc(NC(=O)c2ccncc2)nc1C`: -25.1%; for `O=C(CCn1nnnc1CN1CCOCC1)N1CCC(c2ccccc2Cl)C1` (centres undefined): -1.39%.
Under `O=C1CCC(C(=O)N2CCN(c3ccccc3Cl)CC2)CN1CC1CCCCC1` (centres undefined) stands -15.8%.
With `CC1CCC(NS(=O)(=O)c2ccc3c(c2)CC(=O)N3)CC1` (centres undefined), the inhibition is 10.7%.
Turning to `CC(NC(=O)c1cc2cc(Cl)ccc2oc1=N)c1ccccc1` (centres undefined), the inhibition is -15.5%.
The same measure for `COc1ccc(Cc2nnc(N/N=C/c3ccccc3O)[nH]c2=O)cc1OC`: 102% (active); for `CN(CCO)c1ccc(/C=N/Nc2nncc3ccccc23)cc1`: 68.3% (active).
The same measure for `CCNC(=O)CCc1nc(-c2ccc(C)cc2)no1`: -43.2%; for `O=c1[nH]c(NCCO)nnc1Cc1ccc(Cl)cc1`: -8.33%.
The same measure for `Cc1nn(C(C)C(=O)N2CCOCC2)c(=O)c2nn(-c3ccccc3)c(C)c12` (centres undefined): -19%.
On to `CCn1c(SCC(=O)Nc2nccs2)nnc1-c1ccco1`, for which the inhibition was -15.7%.
Under `CC(C)CCn1c(=O)c2c(nc3n2CCCN3Cc2ccccc2)n(C)c1=O` stands -4.63%; under `CCOc1ccccc1NC(=O)Cn1nnc(C(=O)NCc2cccs2)c1N`, 72.7% (active); under `CCCOc1ccccc1C1CC(=O)Nc2cc3c(cc21)OCO3` (centres undefined), 46.2%.
The same measure for `O=C(NCCc1ccc(Cl)cc1)C1CCCN1C(=O)NCc1ccccc1` (centres undefined): -14.2%; for `CCCc1ccc(OCC(O)CN2CCN(CCO)CC2)cc1` (centres undefined): 7.32%; for `O=C(NCCc1ccccc1)C(=O)NCC1OCCN1S(=O)(=O)c1cccs1` (centres undefined): -36.9%.
As for `COC(=O)c1cccc(C(=O)N2CCCC(Nc3ccc4c(c3)OCCO4)C2)c1` (centres undefined), the inhibition is -10.2%.
For the compound `O=C(N/N=C1\CCSC1)c1cc(Cl)ccc1O`, the inhibition is -24.9%.
As to `Cc1ccc(OC(=O)c2cncc(Br)c2)c(C)c1`, the inhibition was -28.5%.
Under `CC(=O)c1ccc(N2Cc3ccccc3C2)cc1` stands -125%.
Under `C=CCn1c(=O)c(C(=O)NCc2ccc3c(c2)OCO3)c(O)c2ccccc21` stands -23.1%; under `CCCC(C(=O)n1nc(C)cc1C)C(NS(=O)(=O)c1ccc(C)cc1)c1ccccc1` (centres undefined), -5.65%.
The same measure for `CC(C)c1ccc(NC(=O)Cn2ncc3ccccc32)cc1`: -106%.
As for `COc1ccccc1C1C2=C(COC2=O)Nc2cc3c(cc21)OCO3` (centres undefined), the inhibition was 75.8% (active).
The same measure for `Cc1ccc(/C=N/NC(=O)c2cc3ccccc3cc2O)o1`: -47.3%; for `COc1ccc(OC)c(CCNC(=O)c2nn(C)c3c2CS(=O)(=O)c2ccccc2-3)c1`: -12.5%; for `C=CCc1ccccc1OCC(=O)N/N=C/c1ccccc1OCC`: -10.7%.
Under `COc1ccc(C(=O)Nc2ccccc2C(=O)N/N=C/c2ccc(O)c(OC)c2)cc1` stands 99.4% (active).
Under `O=C(O)CC/C(=C\c1cc2c(cc1Br)OCO2)c1nc2ccccc2s1` stands -12.1%; under `Cc1cc(Cl)c2oc(C(=O)N(C)C(C)c3ccccn3)c(C)c2c1` (centres undefined), -79%; under `Cc1cc(N/N=C\c2ccc(Br)cc2)nc(-n2nc(C)cc2C)n1`, 3.64%.
As for `CCCCC(C(=O)NC(C)(C)C)N(Cc1ccccc1)C(=O)c1snc(C(N)=O)c1N` (centres undefined), the inhibition was -18.5%.
The same measure for `Cc1cc(Oc2ccc(Cl)cc2)nc(SCC(=O)c2ccccc2)n1`: -18.8%; for `COc1cccc(/C=N/NC(=O)c2[nH]nc3c2CCc2ccccc2-3)c1O`: 5.06%.
Under `Cc1ccc(S(=O)(=O)N2CCN(C(=O)CSc3cc(C)ccc3C)CC2)c(C)c1` stands -17.8%.
The same measure for `CC1CCCN(CC(=O)Nc2cc(Cl)ccc2Oc2ccccc2)C1` (centres undefined): -4.36%; for `Cc1c(CC(=O)NCC(=O)NCC(=O)O)c(=O)oc2cc3oc4c(c3cc12)CCCC4`: -28.3%; for `COc1ccc(NC(=O)c2cc(-c3ccc(C)cc3)on2)cc1`: -28.2%.
For `Cc1ccc2nc(-c3ccc(Br)cc3)cn2c1`, the inhibition was 48.8%.
Under `CCOC(=O)C(C)Sc1nc2ccccc2c(=O)n1CC1CCCCC1` (centres undefined) stands -3.75%; under `Cc1ccc(NC(=S)NCc2ccccc2Cl)c(C)c1`, -3.59%; under `COc1ccc(Nc2cc(C)nc(-n3nc(C)cc3C)n2)cc1`, 75.5% (active).
Regarding `COc1ccc(C(=O)NN(C)c2nc(-c3ccccc3)cc(C)c2S(C)(=O)=O)cc1`, the inhibition was -7.27%.
With `Cc1ccc(C)c(N2CCN(C(=O)CCCn3c(=O)c4cccn4c4cccnc43)CC2)c1`, the inhibition was 5.08%.
The same measure for `CCOCCCNc1c(CC)c(C)c(C#N)c2nc3ccccc3n12`: -21.6%.
Under `Cc1cccc(C)c1OCCN1CCOCC1` stands -15.7%.
The same measure for `O=C(Nc1ccccc1C(=O)NCC1CCCO1)c1ccccc1F` (centres undefined): -10.3%.
Turning to `O=C(NCc1cc(F)cc(C(F)(F)F)c1)C1CCC(=O)N(C2CCCC2)C1` (centres undefined), the inhibition is 11.8%.
Under `Cc1ccc(-c2cc(=O)c3ccc(Cl)cc3[nH]2)cc1` stands -4.81%; under `CCN1C(=NCCc2cccnc2)N[C@@H](c2ccccc2)C(C(=O)OC)=C1C`, -22%.
